A selection: hits, their analogues and other compounds. The true share with any hit is near 3.5%.
GPR151 activ: activators of human GPR151; activation, % at 11.2 µM; hit rate 1% among 650,000; PathHunter beta-arrestin GPR151 cells, luminescence; in the data active means activation above about 4.9%
Target sequence (Q8TDV0 whole entry, looked up): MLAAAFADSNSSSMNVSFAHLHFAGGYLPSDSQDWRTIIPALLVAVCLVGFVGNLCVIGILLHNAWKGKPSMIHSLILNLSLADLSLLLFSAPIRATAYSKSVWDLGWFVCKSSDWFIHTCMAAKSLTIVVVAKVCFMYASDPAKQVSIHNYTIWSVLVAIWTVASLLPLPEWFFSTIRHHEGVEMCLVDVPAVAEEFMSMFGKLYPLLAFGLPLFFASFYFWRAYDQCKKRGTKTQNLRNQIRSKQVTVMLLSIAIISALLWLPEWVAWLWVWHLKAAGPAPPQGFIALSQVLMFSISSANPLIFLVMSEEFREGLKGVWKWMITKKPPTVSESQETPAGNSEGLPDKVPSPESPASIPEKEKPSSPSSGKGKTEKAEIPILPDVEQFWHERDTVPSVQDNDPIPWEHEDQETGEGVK
FBW7 activator: human FBW7 E3 ligase activation, primary screen | Q969H0 | AlphaScreen FBW7–phospho-cyclin E peptide binding, activator screen | normalized activity (activation), % at 26.1 µM | hit rate 0.13% among 650,000 | AID 1259310; in the data active means normalized activity above about 1.9%;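 further: purified mutant Fbw7 with reduced substrate affinity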
MITF primary: human MITF inhibition, primary screen. AlphaScreen MITF homodimerization, bead proximity signal. inhibition, % at 2.6 µM. hit rate 0.91% among 650,000. AID 1259374; in the data active means inhibition above about 50%
TEAD-YAP inh: TEAD-YAP interaction inhibition. HEK-TIYL cells, TEAD-Gal4/YAP UAS-luciferase luminescence. inhibition, % at 9.12 µM. hit rate 1.4% among 640,000; in the data active means inhibition above about 32%
Of the large screens only hits and unclear results are named; the others gave an inactive call.

Cc1nc(-c2ccccc2)nc2[nH]c(-c3ccccc3)cc(=O)c12	none
NS(=O)(=O)c1ccc(CCNS(=O)(=O)c2ccc3c(c2)CCN3C(=O)C2CC2)cc1	none
Cc1ccc(C2=N/C(=C\c3ccccc3OCc3ccccc3)C(=O)O2)cc1	TEAD-YAP inh 41
O=C(O)c1cc(S(=O)(=O)Nc2ccc(O)cc2)ccc1O	none
COc1ccc(C(=O)Nc2sc3c(c2C(=O)O)CCC3)cc1	TEAD-YAP inh 39.6
COc1cccc(/C=N/NC(=O)C(=O)NC(C)c2ccccc2)c1O (stereo unspecified)	none
COc1ccc(CCNc2cc(C)nc(Nc3cccnc3)n2)cc1	none
Cc1nccn1CCNC(=O)c1cccn(C)c1=O	none
COc1ccc(Cl)cc1NS(=O)(=O)c1cc(C)ccc1OC	none
COc1ccc(-c2cc(C(F)(F)F)n3nc(C(=O)N4CCC(C)CC4)cc3n2)cc1	none
O=C(COc1ccccc1[N+](=O)[O-])Nc1ccccn1	TEAD-YAP inh 36
Nc1c(C(=O)Nc2ccc(F)cc2)nnn1Cc1cccc(Cl)c1	TEAD-YAP inh 33
COCCCNCCCOc1c(Cl)cc(C)cc1Br	TEAD-YAP inh 51.1
CN1CCC(Oc2ccc(C(=O)Nc3ccc4[nH]ncc4c3)cn2)CC1	TEAD-YAP inh 88
Cn1c(SCC(=O)NC(C)(C)C)nnc1-c1cccs1	none
COc1cccc(-n2c(C)cc(/C=C3/C(=N)N4OC(C)=CC4=NC3=O)c2C)c1	TEAD-YAP inh 56.8
O=C(N/N=C/c1cc(Cl)cc(Br)c1O)c1cccnc1	MITF primary 64, TEAD-YAP inh 79
CC1=CC2=NC(=O)/C(=C\c3cc(C)n(-c4cccc(C)c4)c3C)C(=N)N2O1	TEAD-YAP inh 49.8
Cc1cc(-c2cnc(N3CCCC3)nc2C2CCN(C(=O)c3scnc3C)CC2)on1	TEAD-YAP inh 60
CC1CN(S(=O)(=O)CC23CCC(CC2=O)C3(C)C)CC(C)O1 (stereo unspecified)	none
Cn1ccc2cc(Nc3nccc(-c4cncc(N5CCOCC5)c4)n3)ccc21	TEAD-YAP inh 81.1
CC(C)(C)c1ccc(/C=N/NC(=O)C2COc3ccccc3O2)cc1 (stereo unspecified)	TEAD-YAP inh 35
CN(C1=C(N2CCOCC2)C(=O)c2ccccc2C1=O)c1ccccc1	MITF primary 51
CC(=O)N1CCC(N(C(=O)CCC(=O)O)C2CC2)CC1	FBW7 activator 4.6
CC(C)(C)n1nnnc1C(c1ccccc1)N1CCc2ccccc2C1 (stereo unspecified)	none
CC[C@H](C)[C@@H]1NC(=O)[C@H]2CN(CCCc3ccccc3)CCN2C1=O	none
CCC(C)c1ccccc1NC(=O)CCNC(C)=O (stereo unspecified)	none
COc1ccc(C(F)(F)F)cc1N/C=C(\C#N)C(N)=S	none
CC(C)SC1=NSC2=NC(=O)/C(=C\c3ccc([N+](=O)[O-])o3)C(=N)N21	MITF primary 72
Cc1nn(C)c(C)c1-c1nc(NCCO)c2ncn(-c3ccsc3)c2n1	TEAD-YAP inh 43
O=C(Nc1ccc(N2CCCCC2)cc1)c1ccc(Cl)c([N+](=O)[O-])c1	TEAD-YAP inh 42.8
CCc1cccc(NC(=O)Cn2c(=O)oc3ccccc32)c1	none
O=C1NC(=O)N(c2ccc(F)cc2)C(=O)/C1=C\c1ccc(SCc2ccco2)o1	MITF primary 87
CCCN(CCC)CCCN1C(=O)C2C(C(=O)Nc3ccc(F)c(Cl)c3)C3C=CC2(O3)C1C(=O)NC1CCCC(C)C1C (stereo unspecified)	none
CCN1/C(=C/c2cc[n+](-c3ccc(Cl)cc3)cc2)C=Cc2ccccc21	TEAD-YAP inh 91.1
CN(C)c1ccc(CCNS(=O)(=O)c2cccc(F)c2)cc1	none
Cc1cccc2cc(CN(CCO)C(=O)Nc3ccc(F)cc3)c(=O)[nH]c12	FBW7 activator 2.3
c1ccc(-n2cnc3c(NC4CC4)nc(Nc4ccc(-n5ccnc5)cc4)nc32)cc1	TEAD-YAP inh 41.1
CCN(CC)C(=O)C1CCCN(c2nc(Nc3ccccc3)c3[nH]cnc3n2)C1 (stereo unspecified)	TEAD-YAP inh 48
Oc1c(C(c2ccccc2Cl)N2CCCCC2)ccc2cccnc12 (stereo unspecified)	TEAD-YAP inh 87
Cc1sc(NC(=O)c2ccncc2)nc1-c1ccc2c(c1)CCN2C(=O)C1CC1	TEAD-YAP inh 38.4
COCCOC(=O)C1=C(C)NC2N=C(SC)NC(=O)N2C1c1cccc([N+](=O)[O-])c1 (stereo unspecified)	none
CCCOc1ccc(/C=N/NC(=O)c2n[nH]c(=O)c3ccccc23)cc1OC	none
c1ccc(-c2nc(NC3CC3)cc(-c3cccnc3)n2)cc1	none
CCOC(=O)C1CCCN(Cc2ccc(O)cc2)C1 (stereo unspecified)	none
COc1ccc(C2C(C#N)=C(N)Oc3c2sc2ccccc32)cc1[N+](=O)[O-] (stereo unspecified)	none
c1cnc2ccc(NCn3nnc4ccccc43)cc2c1	none
CN(C)S(=O)(=O)c1ccc(C(=O)NC(=S)Nc2ccc(-c3nc4ccccc4[nH]3)cc2)cc1	FBW7 activator 3.9
COc1cc(OC)cc(C(=O)NNC(=O)Nc2ccc(Cl)c(Cl)c2)c1	none
O=C(CCC(=O)Nc1ccc2c(c1)OCCO2)Nc1ccc2c(c1)OCCO2	none
C=CCOc1c(Br)cc(Br)cc1/C=c1\sc2nc3ccccc3n2c1=O	none
CNS(=O)(=O)c1cc(C(=O)OCc2cc(=O)oc3cc4c(cc23)CCC4)ccc1Cl	none
Cc1ccc(OCC(=O)Nc2cccc(F)c2)cc1	none
O=C(NC(=S)Nc1ccc(-c2nc3ccccc3o2)cc1)c1ccc(S(=O)(=O)N2CCCC2)cc1	none
CCCCn1c(CNC(=O)c2ccccc2C(F)(F)F)nnc1SCC(=O)Nc1sc(C(=O)OCC)c(C)c1C(=O)OCC	none
CC1(C(=O)O)NCCc2cc(O)c(O)cc21 (stereo unspecified)	MITF primary 66 (no result: TEAD-YAP inh)
CCOC(=O)C1=C(C)Nc2nnnn2C1c1cc(Br)c(OC)c(OC)c1 (stereo unspecified)	TEAD-YAP inh 53
O=C(COc1ccccc1Cl)N/N=C/c1ccc(F)cc1	none
CCN1C(=O)S/C(=C\c2ccc(Cl)cc2)C1=O	none
COc1ccc(OC)c(CN2CCCC(C(=O)NN)C2)c1 (stereo unspecified)	none
Cc1ccc(N2CC(=O)Nc3ccccc3S2(=O)=O)cc1C	TEAD-YAP inh 52.1
Cc1cccc(Nc2ccc([N+](=O)[O-])cc2S(N)(=O)=O)c1	TEAD-YAP inh 36
CCCCCn1c(NCc2ccccc2)nc2c1c(=O)[nH]c(=O)n2C	none
CCOC(=O)C(=O)Nc1cc(OCC)c(NC(=O)c2ccc(OC)cc2)cc1OCC	none
CCOc1cc(/C=C2/SC(=Nc3ccccc3)NC2=O)ccc1O	TEAD-YAP inh 52
CNC(=S)N1CCC(NC(=O)C(Cc2ccc(OC)cc2)NC(C)=O)CC1 (stereo unspecified)	FBW7 activator 2.4

Source: PubChem (The Scripps Research Institute Molecular Screening Center)
